Holding throughout (format): functional
Experiment [1] concerns the target Solute carrier family 2, facilitated glucose transporter member 1 (Homo sapiens) (UniProt P11166). Briefly: ST_JUDE_LEISH: Cytotoxicity at 2uM final concentration against transgenic Leishmania Mexicana promastigotes LmGLUT1 that are glucose transport deficient and complemented with the human glucose transporter GLUT1. Activity is measured by DNA content using SYBR green in vitro.

Experiment [2] addresses Hexose transporter 1 (Plasmodium falciparum) (UniProt O97467). Briefly: ST_JUDE_LEISH: Cytotoxicity at 2uM final concentration against transgenic Leishmania Mexicana promastigotes LmPfHT that are glucose transport deficient and complemented with the Plasmodium falciparum hexose transporter. Activity is measured by DNA content using SYBR green in vitro.
In experiment [3] the target is Glucose transporter (Leishmania mexicana) (UniProt O61059). Briefly: ST_JUDE_LEISH: Cytotoxicity at 2uM final concentration against transgenic Leishmania Mexicana promastigotes LmGT2 that are glucose transport deficient and complemented with the L. Mexicana glucose transporter 2. Activity is measured by DNA content using SYBR green in vitro.

Chain of Solute carrier family 2, facilitated glucose transporter member 1 (Homo sapiens) (P11166 whole entry): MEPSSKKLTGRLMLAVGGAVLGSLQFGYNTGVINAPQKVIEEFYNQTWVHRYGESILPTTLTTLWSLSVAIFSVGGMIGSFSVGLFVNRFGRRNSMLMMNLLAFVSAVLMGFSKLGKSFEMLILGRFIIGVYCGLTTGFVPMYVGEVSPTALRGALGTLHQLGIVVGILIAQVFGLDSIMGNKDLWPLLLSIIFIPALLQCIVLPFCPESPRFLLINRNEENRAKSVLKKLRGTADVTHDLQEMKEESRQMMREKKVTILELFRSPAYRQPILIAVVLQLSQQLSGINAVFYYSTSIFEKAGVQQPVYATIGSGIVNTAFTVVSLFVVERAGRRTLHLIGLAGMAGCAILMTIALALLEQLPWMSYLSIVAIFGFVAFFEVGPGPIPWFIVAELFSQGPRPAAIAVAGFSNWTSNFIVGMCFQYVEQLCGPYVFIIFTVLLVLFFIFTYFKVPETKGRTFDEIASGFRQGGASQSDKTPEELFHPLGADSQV

Broadly, the inhibition is the change of the read-out against control, counted positive when it falls. For the molecule `CN(C)Cc1ccc2cc(NC(=O)c3ccc(-c4ccc(Cl)cc4)cc3)ccc2n1`, the inhibition in experiment [1] came out at 2.13%; in experiment [2] it was 1.6%; in experiment [3], 2.79%.

Regarding `COc1cccc(COCC(O)CN(CCc2ccccn2)C(=O)c2ccccc2F)c1` (stereo unspecified), the inhibition in experiment [1] turned out to be 2.13%; in experiment [2], 2.79%; in experiment [3], 2.65%.

In the case of `O=C(CCc1c[nH]cn1)Nc1cccc(-c2ccc(-c3nc4cc(F)ccc4[nH]3)s2)c1`, the inhibition in experiment [1] stood at 10.2%; in experiment [2], 7.95%; in experiment [3], 9.84%.

As to `COc1ccc(NC(=O)Nc2ccc(C)c(-c3ccc(C(=O)NCCN4CCCC4)cc3)c2)cc1`, the inhibition is -1.56% in experiment [1], -2.24% in experiment [2] and -2.87% in experiment [3].

For `CS(=O)(=O)CCNCc1ccc(-c2ccc3c(Nc4ccc(Oc5ccccn5)cc4)ccnc3c2)o1`, the inhibition in experiment [1] was 1.24%; in experiment [2], -0.28%; in experiment [3], 2.55%.

As for `CCCC(=O)Nc1ccc(Nc2nc(C)cc(N3CCCC3)n2)cc1`, the inhibition in experiment [1] is 1.82%; in experiment [2] it was 4.49%; in experiment [3], -0.91%.

For the molecule `COc1ccc(CCNC(=O)c2cc(C)ccc2O)cc1-c1ccc(C(C)(C)C)cc1`, the inhibition is 4.36% in experiment [1], 2.89% in experiment [2] and 4.35% in experiment [3].

Regarding `CCCCNC[C@@H](O)[C@H](Cc1ccccc1)NC(=O)c1cc2c3c(c1)c(CC)cn3CCS(=O)(=O)N2C`, the inhibition in experiment [1] is 2.53%; in experiment [2], 4.07%; in experiment [3] it was 2.04%.

In the case of `CCNc1cc(C(=O)N[C@@H](Cc2ccccc2Cl)[C@H](O)CNC2CCCCC2)cc(N2CCCCS2(=O)=O)c1`, the figures for the inhibition in experiment [1], in experiment [2] and in experiment [3] were 0.03%, 0.45% and -2.07%, respectively.

Regarding `Cc1cccc2nc(-c3cccc(-c4ccc(NC(=O)c5cccc(C(N)=O)c5)cc4)c3)[nH]c12`, the inhibition in experiment [1] amounted to 1.01%; in experiment [2], 1.42%; in experiment [3], 1.38%.

As for `COc1ccc2ncc(Cl)c(CCN3CC[C@@H](CNCc4cc5c(cn4)OCS5)C3)c2n1`, the inhibition came out at 6.89% in experiment [1], 7.89% in experiment [2] and 12.2% in experiment [3].

With `Cc1ccccc1N1CCN(c2ccc(C(=O)Nc3ccccc3)cc2)CC1`, the values for the inhibition in experiment [1], in experiment [2] and in experiment [3] were -0.27%, 0.69% and 1.33%, respectively.

The values are drawn from ChEMBL document CHEMBL3433997, “St. Jude Leishmania screening dataset” (2016).
